Assays:
Assay in all cases: PBM binding z-score (relative to random genomic background probes); higher = stronger binding; sequences stand for … in GC…GCGATTGACAGCGTAGAATGAAGG
[1] = system: FXR:RXRa (NR concentration 270 nM, RXRa partner concentration 90 nM)
In short: (§1)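 Custom Agilent 4×180K protein-binding microarrays carried double-stranded probes, each with a 34-nt variable region. These regions held direct-repeat seeds, single-nucleotide variants, half-site ablations and random human genomic background sequences. Ligand-free nuclear receptor dimers were incubated on the arrays for 1 h, antibodies against each partner (one per run) detected binding, and scanned fluorescence was regression-normalized. Binding z-scores take the random background probes as reference.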

[2] = system: LXRa:RXRa (NR concentration 270 nM, RXRa partner concentration 90 nM)
In short: as §1

[3] = system: LXRa homodimer (NR concentration 270 nM)
In short: as §1

[4] = system: LXRb:RXRa (NR concentration 270 nM, RXRa partner concentration 90 nM)
In short: as §1

[5] = system: LXRb homodimer (NR concentration 270 nM)
In short: as §1

[6] = system: PPARa:RXRa (NR concentration 270 nM, RXRa partner concentration 90 nM)
In short: as §1

[7] = system: PPARg:RXRa (NR concentration 180 nM, RXRa partner concentration 90 nM)
In short: as §1

[8] = system: PPARg:RXRa 270nM:90nM, anti-RXR (NR concentration 270 nM, RXRa partner concentration 90 nM)
In short: as §1

[9] = system: PPARg:RXRa 30nM:10nM, anti-RXR (NR concentration 30 nM, RXRa partner concentration 10 nM)
In short: as §1

[10] = system: PPARg:RXRa 90nM:30nM, anti-RXR (NR concentration 90 nM, RXRa partner concentration 30 nM)
In short: as §1

[11] = system: PPARg:RXRa DBDmut IVT, anti-RXR (DBD mutation: RXRa K156A/R161A, NR concentration 270 nM, RXRa partner concentration 90 nM)
In short: as §1

[12] = system: PPARg:RXRa IVT, anti-PPARg (NR concentration 270 nM, RXRa partner concentration 90 nM)
In short: as §1

[13] = system: PPARg DBDmut:RXRa IVT, anti-PPARg (DBD mutation: PPARg1 K132A/R137A, NR concentration 270 nM, RXRa partner concentration 90 nM)
In short: as §1

[14] = system: PPARg DBDmut IVT, anti-PPARg (DBD mutation: PPARg1 K132A/R137A, NR concentration 270 nM)
In short: as §1

[15] = system: PPARg homodimer (NR concentration 180 nM)
In short: as §1

[16] = system: PXR:RXRa (NR concentration 270 nM, RXRa partner concentration 90 nM)
In short: as §1

[17] = system: PXR homodimer (NR concentration 270 nM)
In short: as §1

[18] = system: RARa:RXR (NR concentration 270 nM, RXRa partner concentration 90 nM)
In short: as §1

[19] = system: RARa homodimer (NR concentration 270 nM)
In short: as §1

[20] = system: RARb:RXRa (NR concentration 270 nM, RXRa partner concentration 90 nM)
In short: as §1

Sequence	PBM binding z-score [1]	PBM binding z-score [2]	PBM binding z-score [3]	PBM binding z-score [4]	PBM binding z-score [5]	PBM binding z-score [6]	PBM binding z-score [7]	PBM binding z-score [8]	PBM binding z-score [9]	PBM binding z-score [10]	PBM binding z-score [11]	PBM binding z-score [12]	PBM binding z-score [13]	PBM binding z-score [14]	PBM binding z-score [15]	PBM binding z-score [16]	PBM binding z-score [17]	PBM binding z-score [18]	PBM binding z-score [19]	PBM binding z-score [20]
ACTAGTTGGTCAGCTGAGGTCACTCACAATTCGG	2.19	2.57	1.98	2.87	0.671	3.26	1.04	1.68	0.169	1.19	1.45	2.35	0.323	0.891	1.61	4.97	1.53	3.69	0.562	3.34
GATACAGGGTCAGCTAGAGGCCAGACTATGGAAA	4.52	2.92	-0.325	2.4	0.0441	4.49	4.01	3.55	1.29	2.19	1.46	2.29	-0.0728	0.0438	1.82	2.88	0.12	4.3	0.752	3.97
ATATTTAGGTTAAGGGTCATTCAGGTTGGTTCGC	5.26	4.78	3.91	4.61	3.14	6.38	11	9.52	9.42	10.5	6.47	7.1	5.34	5.2	5.4	5.69	3.67	5.96	5.28	3.68
AGAATGAGGTTACCGAAGATCAGGGAAACGCTTG	2.18	4.55	-0.477	2.19	-0.522	3.81	2.86	3.26	1.19	2.55	3.97	3.55	0.906	0.381	0.444	1.61	-0.388	2.46	-1.23	2.19
AGAACGAGGGTACGCTGAGTTGATAGCAGAGTAG	-0.315	-0.553	-0.621	-0.739	-0.968	-0.00229	0.661	-0.197	-0.127	-0.289	1.48	0.725	0.215	0.0529	-0.458	0.223	0.15	-0.0408	-0.807	0.364
CCAACTGGGCCATCAGGTCATTGATATCAACGTT	1.54	0.836	0.987	1.56	-0.441	2.73	2.9	3.63	1.38	3.04	5.15	4.92	-0.74	0.0786	1.32	1.59	0.906	1.67	0.182	2.05
ACTAGTTGGTCAGCTGAGTTCACACACAATTCGG	1.06	1.59	1.72	1.59	0.275	1.65	0.747	0.792	0.098	0.251	1.2	1.32	0.662	0.707	0.775	5.66	6.87	2.32	0.2	2
GGAACGAGGGCATTCGAGTTGATACCATGGCGAT	0.529	1.7	-0.438	0.458	-0.357	1.44	1.06	0.855	-0.156	0.405	3.16	2.33	1.32	-0.701	0.6	4.1	1.75	2.07	-0.391	1.93
AGAATGAAGTTAAGATCAGGGAAACAGAATACAT	-0.542	-0.312	-0.0829	-0.14	-0.44	-0.111	0.991	0.0665	0.0605	0.34	-0.915	-0.265	0.14	0.809	-0.657	-0.19	0.0131	-0.474	0.347	-0.251
TCTTGTAGATCAAGCAGGTTGAGAAAGCCTGAGT	0.128	0.187	-0.471	-0.223	-0.57	0.441	-0.512	0.973	2.32	1.66	1.7	0.256	-0.788	-0.244	-0.463	0.124	-0.29	-0.172	-0.364	-0.242
TCATATAGGTAAAAGGTGAAAGGCGGTGTGGTAA	1.86	1.88	0.349	1.9	0.306	5.25	9.05	8.31	8.92	9.94	5.24	5.21	3.35	1.06	2.76	1.69	0.582	2.48	1.28	1.79
GCGACTGGGGCATCAGCAGGTTGCCATAACTTAA	-0.664	-0.697	-0.615	-0.443	-1.37	0.348	0.434	0.229	-0.762	-0.301	3.45	2.85	0.246	-0.846	-0.258	-0.58	-0.422	-0.453	-0.648	0.207
GCTCGGAGAACAAGGTCAGAGCTTTGTCCGTAGA	1.25	1.41	-0.275	1.11	-1.02	2.37	0.176	0.774	-0.425	0.29	0.447	0.471	-0.968	-1.78	0.759	1.73	-0.538	1.79	-0.831	2.86
GTAGACAGGTGAAACGCAGGTAACTCAGGGTGGC	0.081	0.114	-0.34	-0.0403	-0.733	0.941	0.744	0.425	-0.305	0.121	1.08	0.827	-0.547	-0.798	-0.292	-0.0707	-0.535	0.264	-0.278	0.688

— the supplement of paper PMC6555819
